Test results from PubChem BioAssay AID1345085 (National Center for Advancing Translational Sciences (NCATS), 2018).
Inconclusive results are not listed. Active and inactive are the calls of the source. Calls follow the shape of the dose curve; as a rule, active = well fitted cell-killing curve with a large enough effect; inconclusive = small, poorly fitted or top-dose-only effect, or effect the other way; inactive = no such curve, though single readings can be large or run the other way.
Also: nearly all actives have a fitted effect of over 55% in size.
Potency is read from the fitted curve at half-maximal effect.

These molecules were tested on Es-2 (assay: Confirmatory qHTS for gynecologic anti-cancer compounds from libraries of approved drugs and bioactive compounds). Conditions: gynecologic cancer cell panel viability, ATPlite luminescence, 48 h; series mostly up to 57.6 µM.
Outline: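 Cells (1,000/well) were plated, left 16 h at 37 C/5% CO2, then given compound at 11 concentrations (1:3) from 57.5 uM to 0.977 nM for 48 h. ATPlite luminescence after 15 min at room temperature gave IC50 values.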
With `CCS(=O)(=O)N1CCN(c2ccc(Nc3ncc(C(N)=O)c(NC4CC4)n3)cc2)CC1` the Potency was “inactive”.
For `O=C1Cc2cc(CCN3CCN(c4nsc5ccccc45)CC3)c(Cl)cc2N1`, the Potency was “inactive”.
For `Nc1nc(=S)c2[nH]cnc2[nH]1`, the Potency was 3.43 µM (active).
With `COCCOc1ccc2c(c1)ncn2-c1ccc2cccc(N3CCC(N)CC3)c2n1` the Potency was 6.11 µM (active).
`CCCCc1oc2ccc(NS(C)(=O)=O)cc2c1C(=O)c1ccc(OCCCN(CCCC)CCCC)cc1` was tested, and the Potency was 24.3 µM (active).
In the case of `COc1cc(N2CCC(N)CC2)ccc1Nc1ncc(Cl)c(-c2c[nH]c3ccccc23)n1`, the Potency was “inactive”.
With `CC(C)n1nc(-c2cc3cc(O)ccc3[nH]2)c2c(N)ncnc21` the Potency was 4.85 µM (active).
In the case of `COc1cc2c(cc1-c1c(C)noc1C)ncc1[nH]c(=O)n(C(C)c3ccccn3)c12` (configuration not stated), the Potency was 2.17 µM (active).
For `CCOc1cc2ncc(C#N)c(Nc3ccc(F)c(Cl)c3)c2cc1NC(=O)/C=C/CN(C)C`, the Potency was 24.3 µM (active).
For `CCN(CC)CCNC(=O)c1c(C)[nH]c(/C=C2\C(=O)Nc3ccc(F)cc32)c1C`, the Potency was 25.1 µM (active).
For `CC[C@@]1(O)C(=O)OCc2c1cc1n(c2=O)Cc2cc3cc(O)ccc3nc2-1`, the Potency was 0.0544 µM (active).
With `COc1cc2ncnc(Nc3ccc(F)c(Cl)c3)c2cc1OCCCN1CCOCC1` the Potency was “inactive”.
With `C1CCC(C(CC2CCCCN2)C2CCCCC2)CC1` (configuration not stated) the Potency was 24.3 µM (active).
For `O=C(NOC[C@H](O)CO)c1ccc(F)c(F)c1Nc1ccc(I)cc1F`, the Potency was 0.344 µM (active).
In the case of `CN(C)/N=N/c1nc[nH]c1C(N)=O`, the Potency was “inactive”.
`COc1ccc2cc3[n+](cc2c1OC)CCc1cc2c(cc1-3)OCO2` was tested, and the Potency was “inactive”.
`Cn1c(=O)c(-c2c(Cl)cccc2Cl)cc2cnc(Nc3cccc(C(=O)O)c3)nc21` was tested, and the Potency was 2.73 µM (active).
In the case of `Cc1ccc(C(=O)Nc2ccc(CN3CCN(C)CC3)c(C(F)(F)F)c2)cc1C#Cc1cnc2[nH]ncc2c1`, the Potency was 0.306 µM (active).
`CCC1C(=O)N(C)c2cnc(Nc3ccc(C(=O)NC4CCN(C)CC4)cc3OC)nc2N1C1CCCC1` (configuration not stated) was tested, and the Potency was 0.0611 µM (active).
For `COc1ccc2c(c1OC)C(=O)O[C@@H]2[C@H]1c2c(cc3c(c2OC)OCO3)CCN1C`, the Potency was “inactive”.
`CC(C)[C@@H](CS(=O)(=O)C(C)C)N1C(=O)[C@@](C)(CC(=O)O)C[C@H](c2cccc(Cl)c2)[C@H]1c1ccc(Cl)cc1` was tested, and the Potency was “inactive”.
With `O=c1[nH]c(=O)n([C@H]2C[C@H](O)[C@@H](CO)O2)cc1Br` the Potency was “inactive”.
For `CCN(CC)CCOc1ccc(/C(=C(\Cl)c2ccccc2)c2ccccc2)cc1`, the Potency was 398 µM (active).
For `O=C(c1ccc(/C=C/c2n[nH]c3ccccc23)cc1)N1CCNCC1`, the Potency was 27.3 µM (active).
`Cc1cnc(Nc2cccc(CN3CCOCC3)c2)nc1Nc1cccc(S(=O)(=O)NC(C)(C)C)c1` was tested, and the Potency was 6.11 µM (active).
In the case of `CC1(C)[C@@H](O)CC[C@]2(C)[C@H]3C(=O)C=C4[C@@H]5C[C@@](C)(C(=O)O)CC[C@]5(C)CC[C@@]4(C)[C@]3(C)CC[C@@H]12`, the Potency was “inactive”.
In the case of `CN(NC(=O)CC(=O)NN(C)C(=S)c1ccccc1)C(=S)c1ccccc1`, the Potency was 0.611 µM (active).
`O=C1c2c(O)ccc(O)c2C(=O)c2c(NCCNCCO)ccc(NCCNCCO)c21` was tested, and the Potency was 0.968 µM (active).
`CC(C)C[C@H](NC(=O)[C@H](Cc1ccccc1)NC(=O)c1cnccn1)B(O)O` was tested, and the Potency was 0.0611 µM (active).
For `Cc1cc(Nc2cc(N3CCN(C)CC3)nc(/C=C/c3ccccc3)n2)n[nH]1`, the Potency was 24.3 µM (active).
In the case of `COC(C)(C)CCn1nc(Nc2c(C)cccc2C)c2cnc(Nc3ccc(OCCN4CCCC4)c(F)c3)nc21`, the Potency was “inactive”.
With `Cc1nc(N)sc1-c1ccnc(Nc2ccc(N3CCOCC3)cc2)n1` the Potency was 9.68 µM (active).
`COc1cccc2c1C(=O)c1c(O)c3c(c(O)c1C2=O)C[C@@](O)(C(=O)CO)C[C@@H]3O[C@H]1C[C@H](N)[C@H](O[C@@H]2CCCCO2)[C@H](C)O1` was tested, and the Potency was 7.69 µM (active).
`FC(F)(F)c1ccc(/C=C/c2nc(COc3ccc(CCCCn4ccnn4)cc3)co2)cc1` was tested, and the Potency was 24.3 µM (active).
`COC(C(=O)N1Cc2[nH]nc(NC(=O)c3ccc(N4CCN(C)CC4)cc3)c2C1)c1ccccc1` (configuration not stated) was tested, and the Potency was “inactive”.
With `Cn1cnc2c(F)c(Nc3ccc(Br)cc3Cl)c(C(=O)NOCCO)cc21` the Potency was 6.85 µM (active).
For `CC1=C(/C=C/C(C)=C/C=C/C(C)=C/C(=O)Nc2ccc(O)cc2)C(C)(C)CCC1`, the Potency was 27.3 µM (active).
